EPAC1 antagonist = qHTS for Antagonist of cAMP-regulated guanine nucleotide exchange factor 3 (EPAC1): primary screen; Rap guanine nucleotide exchange factor 3 (Homo sapiens), O95398; Potency, µM (highest dose often 115 µM), usual class: inhibitors; actives 0.14% (n = 360,000); EPAC1 GEF assay, Rap1b-BODIPY-GDP exchange fluorescence; note: nearly all actives have a fitted effect of over 50% in size
EPAC2 ag = qHTS for Agonist of cAMP-regulated guanine nucleotide exchange factor 4 (EPAC2): primary screen | Rap guanine nucleotide exchange factor 4 (Homo sapiens), Q8WZA2 | EPAC2 activation, biochemical qHTS; response scale: 100% = 6.5 mM cAMP response | Potency, µM (highest dose often 154 µM), actives largely listed as activators | actives 0.079% (n = 360,000) | AID 720711, 2013; note: nearly all actives have a fitted effect of over 50% in size
Target sequence (Q8WZA2 whole entry, looked up): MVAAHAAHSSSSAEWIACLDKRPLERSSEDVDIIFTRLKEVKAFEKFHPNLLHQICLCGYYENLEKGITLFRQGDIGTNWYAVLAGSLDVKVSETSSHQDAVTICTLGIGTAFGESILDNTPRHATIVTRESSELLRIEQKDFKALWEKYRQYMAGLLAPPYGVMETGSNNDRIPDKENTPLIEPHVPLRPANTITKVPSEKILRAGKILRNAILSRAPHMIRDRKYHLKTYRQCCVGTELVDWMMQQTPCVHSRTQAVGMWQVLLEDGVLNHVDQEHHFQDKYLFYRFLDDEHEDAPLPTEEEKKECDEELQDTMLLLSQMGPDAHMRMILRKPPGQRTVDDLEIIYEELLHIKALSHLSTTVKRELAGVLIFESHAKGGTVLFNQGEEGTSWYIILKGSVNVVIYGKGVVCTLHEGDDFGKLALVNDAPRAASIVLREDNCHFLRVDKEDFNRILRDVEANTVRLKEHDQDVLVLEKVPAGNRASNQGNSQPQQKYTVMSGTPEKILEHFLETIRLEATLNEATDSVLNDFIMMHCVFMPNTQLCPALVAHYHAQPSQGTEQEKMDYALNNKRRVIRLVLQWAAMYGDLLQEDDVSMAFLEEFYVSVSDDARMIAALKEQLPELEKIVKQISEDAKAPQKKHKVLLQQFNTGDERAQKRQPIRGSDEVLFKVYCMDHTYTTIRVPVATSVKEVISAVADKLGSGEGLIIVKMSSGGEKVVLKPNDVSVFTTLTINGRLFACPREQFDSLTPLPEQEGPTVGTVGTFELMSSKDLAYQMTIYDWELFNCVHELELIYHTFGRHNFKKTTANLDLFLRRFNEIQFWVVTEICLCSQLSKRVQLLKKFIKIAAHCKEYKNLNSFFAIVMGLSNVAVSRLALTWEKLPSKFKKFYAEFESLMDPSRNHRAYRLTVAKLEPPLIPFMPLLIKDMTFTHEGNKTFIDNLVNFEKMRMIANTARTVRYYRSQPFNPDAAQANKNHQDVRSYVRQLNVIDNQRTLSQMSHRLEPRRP
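Compounds were added across a concentration range to EPAC2 (100 nM), RAP1B-BODIPY-GDP (250 nM) and GDP (50 uM). After 5 min at room temperature, fluorescence was recorded at 5-min intervals for 30 min.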
USP1-UAF1 inh = Inhibitors of USP1/UAF1: Primary Screen. Ubiquitin carboxyl-terminal hydrolase 1 (Homo sapiens), O94782. recombinant USP1/UAF1, Ub-Rhodamine cleavage fluorescence. Potency, µM (titrated, usually from 57.1 µM), hits mostly inhibitors. actives 0.23% (n = 390,000). AID 743255, 2014; note: nearly all actives have a fitted effect of over 60% in size
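1 nM enzyme complex + cpd, 15 min RT; start with Ub-Rho 150nM final; kinetic fluorescence ex 480/em 540, 6 reads q60 s. Buffer 50mM HEPES pH 7.8, 0.5mM EDTA, 0.1 mg/ml BSA, 1mM TCEP, 0.01% Tween-20.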
USP2a block = qHTS Assay for Inhibitors of Ubiquitin-specific Protease USP2a Using CHOP2 as the Reporter | Ubiquitin carboxyl-terminal hydrolase 2 (Homo sapiens), O75604 | USP2 core, Ub-CHOP2 coupled fluorogenic reporter, 485/531 | Potency, µM (top dose mostly 38.3 µM), usual class: inhibitors | actives 0.01% (n = 330,000) | AID 463254, 2010
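USP2 core (10nM final) preincubated 30min RT with compound in 20mM Tris-HCl pH 8.0, 2mM CaCl2, 2mM beta-mercaptoethanol, 0.05% CHAPS; 25nM Ub-CHOP2 plus 25nM reporter substrate added, fluorescence (Ex485/Em531) read after 60min.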
EPAC2 antagonist = qHTS for Antagonist of cAMP-regulated guanine nucleotide exchange factor 2 (EPAC2): primary screen | EPAC2 GEF exchange of Rap1B-BODIPY-GDP, fluorescence | actives 0.18% (n = 360,000) | Potency, µM (titrated, usually from 114 µM), hits mostly inhibitors | Rap guanine nucleotide exchange factor 4 (Homo sapiens), Q8WZA2; note: nearly all actives have a fitted effect of over 45% in size
EPAC1 agonist = qHTS for Agonist of cAMP-regulated guanine nucleotide exchange factor 3 (EPAC1): primary screen; EPAC1 agonist qHTS, biochemical assay; response scale: 100% = response to 6.5 mM cAMP; actives 0.073% (n = 360,000); Potency, µM (series often up to 154 µM), most hits filed as activators; AID 720707, 2013; note: nearly all actives have a fitted effect of over 60% in size
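Nucleotide exchange by EPAC1 (100 nM) on Rap1B–BODIPY-GDP (250 nM) in the presence of 50 uM GDP is tracked fluorescently at 480/540 nm over 30 min. Signals are normalized to a 6.5 mM cAMP control.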
Large screens that a line does not name were inactive. Only some compounds are listed: those with a hit (about 0.45% of all), similar ones and a draw of the others. Calls come from the whole dose curve; as a rule, active = well fitted curve in the direction sought with a large enough effect; inconclusive = small, poorly fitted or top-dose-only effect, or another doubt; inactive = no such curve, though single readings can be large; an effect the other way counts as inactive or inconclusive.

Cc1ccc(/C=C2/SC(=S)N(c3ccc(S(=O)(=O)Nc4nccs4)cc3)C2=O)cc1	EPAC1 antagonist inconclusive, USP1-UAF1 inh inconclusive, USP2a block inconclusive
CCOc1ccccc1-c1noc(CCCC(=O)Nc2cccc(C(F)(F)F)c2)n1	none (no result: EPAC1 antagonist, EPAC2 ag, USP2a block, EPAC2 antagonist, EPAC1 agonist)
COc1cccc2c1C(=O)c1c(O)c3c(c(O)c1C2=O)C[C@@](O)(C(=O)CO)C[C@@H]3O[C@H]1C[C@H](N)[C@@H](O)[C@H](C)O1	USP1-UAF1 inh 28µM (no result: USP2a block)
CCc1ccccc1NC(=O)CN1CCN(CC(=O)Nc2ccc3c(c2)OC2(CCCCC2)O3)CC1	EPAC1 antagonist inconclusive (no result: USP2a block)
CCCN1CCc2c(sc(NC(=O)c3ccc(S(=O)(=O)N(C)c4ccccc4)cc3)c2C(=O)NC)C1	USP1-UAF1 inh inconclusive
COc1cc(C2CC(=O)C3=C(C2)Nc2ncnn2C3c2cccs2)cc(OC)c1OC (stereo not drawn)	none
COc1ccccc1NC(=O)c1ccccc1NS(=O)(=O)c1cccs1	EPAC2 antagonist inconclusive
CCCN1CCc2c(sc(NC(=O)c3ccc(S(=O)(=O)N(C)c4ccccc4)cc3)c2C(N)=O)C1	EPAC2 ag 112µM, USP1-UAF1 inh inconclusive
Cc1cccc(C)c1NC(=O)C1(C)CN(S(C)(=O)=O)CC(=O)N1CCc1c[nH]c2ccccc12 (stereo not drawn)	none (no result: USP1-UAF1 inh, USP2a block)
CC1(C)CC[C@]2(C(=O)O)CC[C@]3(C)C(=CC[C@@H]4[C@@]5(C)CC[C@H](O[C@@H]6O[C@H](C(=O)O)[C@@H](O)[C@H](O[C@@H]7OC[C@H](O)[C@H](O)[C@H]7O)[C@H]6O)C(C)(C)[C@@H]5CC[C@]43C)[C@@H]2C1	EPAC1 antagonist 50µM
O=C(O)CC(SCC(=O)Nc1ccc(Cl)c(S(=O)(=O)N2CCOCC2)c1)C(=O)O (stereo not drawn)	none
CCc1ccccc1NC(=O)C(CCSC)NS(=O)(=O)c1ccc2c(c1)oc(=O)n2C (stereo not drawn)	none (no result: EPAC1 antagonist, EPAC2 ag, USP2a block, EPAC2 antagonist, EPAC1 agonist)
CCCC(=O)Nc1cccc(OCc2cc(=O)n3cccc(C)c3n2)c1	none (no result: EPAC1 antagonist, EPAC2 ag, USP2a block, EPAC2 antagonist, EPAC1 agonist)
CC(=O)[C@]1(O)Cc2c(O)c3c(c(O)c2[C@@H](O[C@H]2C[C@H](N)[C@H](O)[C@H](C)O2)C1)C(=O)c1ccccc1C3=O	EPAC2 ag 112µM, USP1-UAF1 inh 28µM, EPAC1 agonist 100µM (no result: USP2a block)
Cc1cccc(Cn2c(=O)oc3ccc(C)cc32)c1	EPAC2 antagonist 79µM
COc1ccc(/C=C2/SC(=S)N(c3ccc(S(=O)(=O)Nc4nccs4)cc3)C2=O)cc1	EPAC1 antagonist 71µM, USP1-UAF1 inh inconclusive, USP2a block inconclusive
COc1ccc(/C=C2/SC(=O)N(CCC(=O)Nc3ccc(S(=O)(=O)Nc4nccs4)cc3)C2=O)cc1	EPAC1 antagonist 50µM
CC(CC(=O)Nc1ccc(Cl)c(S(=O)(=O)N2CCOCC2)c1)c1ccccc1 (stereo not drawn)	EPAC1 agonist 22µM
CCCCC(=O)N1CCc2cc(OC)c(OC)cc2C1COc1ccc(C(=O)OCC)cc1 (stereo not drawn)	none (no result: EPAC1 antagonist, EPAC2 ag, USP2a block, EPAC2 antagonist, EPAC1 agonist)
COc1cc2c(cc1OC)-c1cc(NC3CCCCC3)nc(=O)n1CC2	EPAC2 ag 6.3µM
COc1ccc(/C=C2\SC(=O)N(CCC(=O)Nc3ccc(S(=O)(=O)Nc4nccs4)cc3)C2=O)cc1	USP2a block inconclusive
NC(Cc1ccc(Cl)cc1)c1csc(Nc2ccc(C(F)(F)F)cn2)n1 (stereo not drawn)	none (no result: USP1-UAF1 inh, USP2a block)
CCOc1ccccc1NS(=O)(=O)c1ccc2c(c1)CC(C)N2C(=O)C1CC1 (stereo not drawn)	none (no result: EPAC1 antagonist, EPAC2 ag, USP2a block, EPAC2 antagonist, EPAC1 agonist)
COCCCNc1c2c3c(cccc3[nH]c1=O)C(=O)c1ccccc1-2	EPAC2 ag 100µM, USP1-UAF1 inh 4.5µM, USP2a block inconclusive, EPAC1 agonist 100µM
COc1cc(C2C=C(c3cccs3)Nc3ncnn32)cc(OC)c1OC (stereo not drawn)	USP1-UAF1 inh inconclusive, USP2a block inconclusive, EPAC1 agonist 100µM
Cc1ccc(N(C)C(=O)Cn2cnc3onc(-c4ccc(F)cc4)c3c2=O)cc1C	none (no result: EPAC1 antagonist, EPAC2 ag, USP2a block, EPAC2 antagonist, EPAC1 agonist)
CCN(CC(=O)Nc1ccccc1C(F)(F)F)C(=O)CCOc1ccccc1C	EPAC1 agonist 45µM
Cc1c(Cl)cnc(NC(=O)COC(=O)c2ccc([N+](=O)[O-])s2)c1Cl	EPAC1 antagonist inconclusive, USP1-UAF1 inh 18µM
COc1cccc2c1C(=O)c1c(O)c3c(c(O)c1C2=O)CC(O)(C(=O)CO)CC3OC1CC(N(C)C)C(O)C(C)O1 (stereo not drawn)	USP1-UAF1 inh inconclusive, EPAC1 agonist inconclusive (no result: USP2a block)
COc1cccc2c1C(=O)c1c(O)c3c(c(O)c1C2=O)C[C@@](O)(C(C)=O)C[C@@H]3O[C@H]1C[C@H](N)[C@H](O)[C@H](C)O1	USP1-UAF1 inh 5.6µM, USP2a block inconclusive, EPAC2 antagonist inconclusive
CCCCCn1nc(-c2ccccc2)c2nc3ccccc3nc21	EPAC2 ag 100µM, USP1-UAF1 inh inconclusive
CC(NC(=O)COc1ccccc1-c1ccccc1)c1ccccc1 (stereo not drawn)	USP2a block inconclusive, EPAC2 antagonist 40µM
O=C(COC(=O)c1ccc([N+](=O)[O-])s1)Nc1ccc(Cl)cn1	none
Cc1ccc2c(=O)cc(C(=O)Nc3ccc(S(=O)(=O)N4CCCCCC4)cc3)oc2c1C	none (no result: EPAC1 antagonist, EPAC2 ag, USP2a block, EPAC2 antagonist, EPAC1 agonist)
COCCCNC1=C(Cl)C(=O)c2ccccc2C1=O	USP1-UAF1 inh inconclusive
COc1ccc(C)cc1NC(=O)c1ccccc1NS(=O)(=O)c1ccc(Cl)s1	EPAC2 antagonist 32µM
Oc1ccc(N=Cc2ccc(OCc3ccccc3)cc2)cc1	EPAC1 antagonist 25µM, USP1-UAF1 inh 2.8µM, EPAC2 antagonist inconclusive
CN(C)c1ccc(/C=C(/C(=O)c2ccc(Cl)cc2Cl)n2cncn2)cc1	EPAC2 ag 45µM, USP1-UAF1 inh inconclusive, EPAC1 agonist 100µM
